Inconclusive results are not listed. The source holds several records for some structures; these can differ, active in one and inactive in another. Calls of active or inactive are those of the source. Unless noted, calls follow the shape of the dose curve; as a rule, active = well fitted curve in the direction sought with a large enough effect in the repeat runs; inconclusive = weak or mixed curves; inactive = no such curve, though single readings can be large; an effect the other way counts as inactive or inconclusive.

Results on 21 compounds are retold here after PubChem BioAssay (Tox21).

Assay [1] in a line: qHTS assay for small molecules that induce genotoxicity in human embryonic kidney cells expressing luciferase-tagged ATAD5 (AID 651632). Also: nearly all actives have a fitted effect of over 15% in size. Also: potency is read from the fitted curve at half-maximal effect. The essentials:
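A rise in luciferase signal from ATAD5-tagged HEK293T cells marks genetic stress. Cells were exposed to compounds for 16 hr at 37C, 5% CO2, then luciferase was quantified after a 30 min room-temperature incubation with Amplite.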

The nature of assay [2]: qHTS assay for small molecule agonists of the p53 signaling pathway - cell viability (AID 651633; calls by dose curve; also: nearly all actives have a fitted effect of over 30% in size; also: potency is read from the fitted curve at half-maximal effect). The essentials: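 p53RE-bla cells were treated with compound for 16 hours at 37 C. Cytotoxicity was then measured as CellTiter-Glo luminescence after 30 min at room temperature.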
The nature of assay [3]: qHTS assay for small molecules that induce genotoxicity in human embryonic kidney cells expressing luciferase-tagged ATAD5 - cell viability (AID 651634; calls by dose curve; also: nearly all actives have a fitted effect of over 25% in size; also: potency is read from the fitted curve at half-maximal effect). The essentials:
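Cytotoxicity counter-readout: after 15.5 hr compound treatment at 37C, live-cell protease activity in ATAD5-luciferase HEK293T cells measured by CellTiter-Fluor fluorescence, 30 min development at 37C.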

The nature of assay [4]: qHTS assay for small molecule disruptors of the mitochondrial membrane potential - cell viability (AID 720634; calls by dose curve; also: nearly all actives have a fitted effect of over 20% in size; also: potency is read from the fitted curve at half-maximal effect). The essentials: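 Cytotoxicity was quantified from ATP content by CellTiter-Glo luminescence in the same wells as the MMP dye read-out. HepG2 (2,000 cells/well) were plated overnight and exposed to compounds for 1 hr at 37 C.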
The nature of assay [5]: qHTS assay for small molecule disruptors of the mitochondrial membrane potential (AID 720635). Also: potency is read from the fitted curve at half-maximal effect. The essentials: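 HepG2 cells exposed to compound 1 hr at 37C, then Mito-MPS dye 30 min. Ratio read of aggregate (540/590 nm) versus monomer (490/535 nm) fluorescence.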
The nature of assay [6]: qHTS assay to test for compound auto fluorescence at 590 nm (red) in HepG2 cells (AID 720674). In a few lines:
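Seeding: 2,000 HepG2 cells/well, MEM/10% FBS, overnight 37 C. Dosing: compound vs DMSO. Incubation: 1 hr, 37 C, 5% CO2. Read: fluorescence 540 ex/590 em, Rose Bengal sodium as red reference.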

Assay [7] in a line: qHTS assay to test for compound auto fluorescence at 535 nm (green) in HepG2 cells (AID 720675).
Assay [8] in a line: qHTS assay to test for compound auto fluorescence at 460 nm (blue) in HEK293 cells (AID 720678). The essentials:
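Intrinsic compound fluorescence is recorded in live HEK293 cultures after overnight incubation at 37C, 5% CO2, using excitation 405 nm and emission 460 nm. Values are referenced to triamterene.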

Assay [9] in a line: qHTS assay to test for compound auto fluorescence at 590 nm (red) in HEK293 cells (AID 720679). In a few lines:
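Red autofluorescence, HEK293 cells: 2,000 cells/well; attach 4-5 hr 37C; add 23 nL cpd or DMSO; incubate o/n 37C 5% CO2; read Ex540/Em590; Rose Bengal sodium reference.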

For `O=C(O)C1=C(CSc2nnnn2CS(=O)(=O)O)CS[C@@H]2[C@H](NC(=O)[C@H](O)c3ccccc3)C(=O)N12`, the Potency result in assay [1], in [2], in [3], in assay [4], in [5] and in assay [6] was “inactive” in each case. For the same compound, the Potency entry in [7], in assay [8] and in assay [9] was “inactive” each time.

Regarding `CCCCC[C@H](O)/C=C/[C@@H]1[C@H]2C/C(=C/CCCC(=O)O)O[C@H]2C[C@H]1O`, the Potency entry in assay [1], in assay [2], in [3], in assay [4], in assay [5] and in [6] was “inactive” throughout. Also, the Potency result in assay [7], in assay [8] and in [9] was “inactive” throughout.

For the compound `CN(CCO)CC(O)Cn1cnc2c1c(=O)n(C)c(=O)n2C` (stereo unspecified) (tested in a mixture with another compound), the Potency result in assay [1], in assay [2], in assay [3], in assay [4], in [5] and in assay [6] was “inactive” in each case. The Potency entry in [7], in assay [8] and in assay [9] was “inactive” throughout.

Take `CNC(C)CCC=C(C)C` (stereo unspecified): the Potency result in [1], in assay [2], in assay [3], in assay [4], in assay [5] and in [6] was “inactive” each time. For the same compound, the Potency entry in [7], in assay [8] and in [9] was “inactive” throughout.

For the compound `O=P(O)(O)OC[C@H]1O[C@](O)(COP(=O)(O)O)[C@@H](O)[C@@H]1O`, the Potency entry in [1], in assay [2], in [3], in [4], in assay [5] and in assay [6] was “inactive” each time. The Potency result in assay [7], in assay [8] and in [9] was “inactive” each time.

In the case of `COc1cc(/C=C/C(=O)N2CCN(CC(=O)N3CCCC3)CC2)cc(OC)c1OC`, the Potency result in assay [1], in assay [2], in assay [3], in assay [4], in [5] and in assay [6] was “inactive” in each case. Further, the Potency entry in assay [7], in assay [8] and in [9] was “inactive” throughout.

As for `CCCCCCCCCCCCCCCC(=O)OCC(COC(=O)CCCCCCCCCCCCCCC)OC(=O)CCCCCCCCCCCCCCC`, the Potency entry in assay [1], in assay [2], in [3], in assay [4], in assay [5] and in assay [6] was “inactive” in each case. Besides, the Potency result in assay [7], in assay [8] and in assay [9] was “inactive” in each case.

As for `O=[n+]1ccn([O-])c2ccccc21`, the Potency result in assay [1], in assay [2], in assay [3], in [4], in assay [5] and in assay [6] was “inactive” throughout. Also, the Potency result in assay [7], in assay [8] and in assay [9] was “inactive” each time.

Consider `COc1ccc(CC2c3cc(OC)c(OC)cc3CC[N+]2(C)CCC(=O)OCCCCCOC(=O)CC[N+]2(C)CCc3cc(OC)c(OC)cc3C2Cc2ccc(OC)c(OC)c2)cc1OC` (stereo unspecified), for which the Potency entry in assay [1], in [2], in [3], in assay [4], in [5] and in [6] was “inactive” throughout. Also, the Potency result in [7], in assay [8] and in assay [9] was “inactive” throughout.

Regarding `COC(=O)[C@H]1[C@H]2C[C@@H]3c4[nH]c5ccccc5c4CCN3C[C@H]2C[C@@H](OC(=O)c2cc(OC)c(OC)c(OC)c2)[C@@H]1OC`, the Potency result in [1], in [3], in assay [4], in assay [6], in assay [7] and in assay [8] was “inactive” throughout. Moreover, the Potency result in assay [9] was “inactive”. Moreover, the Potency was 5.31 µM (active) and inactive in [2]; 3.35 µM (active) in assay [5].

With `CCCCCCCCCCCCCCCCCC(=O)OC[C@@H](O)[C@H]1OC[C@H](O)[C@H]1O`, the Potency result in assay [1], in assay [2], in [3], in assay [4], in assay [5] and in [7] was “inactive” in each case. Besides, the Potency result in assay [8] and in [9] was “inactive” each time.

In the case of `Cc1c(O)cc2c(c1C)O[C@](C)(CCC[C@H](C)CCC[C@H](C)CCCC(C)C)CC2`, the Potency result in [1], in [2], in [3], in [4], in assay [5] and in assay [6] was “inactive” throughout. Further, the Potency entry in [7], in [8] and in assay [9] was “inactive” in each case.

Regarding `CSc1nc2cc(Oc3cccc(Cl)c3Cl)c(Cl)cc2[nH]1`, the Potency result in assay [1], in [7], in assay [8] and in [9] was “inactive” throughout. The Potency in [2] was 10.6 µM (active); in [3], 29.8 µM (active); in [4], 2.11 µM (active); in assay [5], 1.68 µM (active).

With `CCOc1ccc(N=Nc2ccc(N)cc2N)cc1`, the Potency was 0.168 µM (active) in assay [1], 2.37 µM (active) in assay [3], 11.9 µM (active) in assay [4] and 1.68 µM (active) in [5]. For the same compound, the Potency result in [2], in assay [6], in [7], in [8] and in assay [9] was “inactive” each time.

As to `CN(C)C(=O)CCSC(SCCC(=O)O)c1cccc(/C=C/c2ccc3ccc(Cl)cc3n2)c1` (stereo unspecified), the Potency is 4.73 µM (active) in assay [1]; 29.8 µM (active) in [2]; 23.7 µM (active) in assay [3]; 29.8 µM (active) in assay [4]; 24.8 µM (active) in assay [5]. Also, the Potency entry in [6], in assay [7], in assay [8] and in [9] was “inactive” each time.

For `NC[C@@H]1O[C@H](O[C@H]2[C@@H](O)[C@H](O[C@@H]3[C@@H](O)[C@H](N)C[C@H](N)[C@H]3O[C@H]3O[C@H](CN)[C@@H](O)[C@H](O)[C@H]3N)O[C@@H]2CO)[C@H](N)[C@@H](O)[C@@H]1O`, the Potency entry in assay [1], in assay [2], in [3], in [4], in assay [5] and in assay [6] was “inactive” throughout. The Potency entry in [7], in [8] and in assay [9] was “inactive” throughout.

With `CC(=O)O[C@]1(C(C)=O)CC[C@H]2[C@@H]3CCC4=CC(=O)CC[C@]4(C)[C@@]3(F)[C@@H](O)C[C@@]21C`, the Potency result in assay [1], in [2], in assay [3], in assay [4], in [5] and in assay [6] was “inactive” in each case. The Potency entry in assay [7], in assay [8] and in [9] was “inactive” each time.

On to `CO[C@H]1C[C@@H]2CC[C@@H](C)[C@@](O)(O2)C(=O)C(=O)N2CCCC[C@H]2C(=O)O[C@H]([C@H](C)C[C@@H]2CC[C@@H](OC(=O)C(C)(CO)CO)[C@H](OC)C2)CC(=O)[C@H](C)/C=C(\C)[C@@H](O)[C@@H](OC)C(=O)[C@H](C)C[C@H](C)/C=C/C=C/C=C/1C`, for which the Potency entry in assay [1], in assay [2], in assay [3], in assay [4], in assay [5] and in assay [6] was “inactive” each time. In addition, the Potency result in [7], in assay [8] and in assay [9] was “inactive” in each case.

Consider `CC(O)[C@H]1CC[C@H]2[C@@H]3CC[C@@H]4C[C@@H](O)CC[C@]4(C)[C@H]3CC[C@]12C` (stereo partly specified), for which the Potency entry in assay [1], in assay [2], in [3], in [4], in assay [5] and in assay [6] was “inactive” throughout. Besides, the Potency result in assay [7], in assay [8] and in assay [9] was “inactive” each time.

For `C/C(=C(\CCOC(=O)c1ccccc1)SS/C(CCOC(=O)c1ccccc1)=C(/C)N(C=O)Cc1cnc(C)nc1N)N(C=O)Cc1cnc(C)nc1N`, the Potency result in assay [1], in assay [2], in assay [3], in assay [4], in [5] and in [6] was “inactive” throughout. Also, the Potency result in [7], in assay [8] and in assay [9] was “inactive” throughout.

Regarding `CCCCC(O)c1ccccc1` (stereo unspecified), the Potency result in [1], in [3], in assay [4], in assay [5], in [7] and in assay [8] was “inactive” in each case. Moreover, the Potency entry in assay [9] was “inactive”. Moreover, in assay [2], the Potency was 26.6 µM (active).
